Screening results as filed in PubChem BioAssay.
Most compounds without a hit are left out; they make up all but 3.5% or so of the library.
BoNT-A LC inh2 = BoNT/A light chain protease inhibitors, primary screen, biochemical, flow cytometry, MLPCN library; Botulinum neurotoxin type A light chain protease (Clostridium botulinum A str. ATCC 3502); multiplex microsphere protease substrate cleavage; inhibition, % at 10 µM; hit rate 0.17% among 360,000; also: plate controls were buffer without enzyme for full effect and enzyme alone for no effect
Anthrax LF inh2 = Bacillus anthracis LF protease inhibitors, primary screen, biochemical, multiplex microsphere, MLPCN library | inhibition, % at 10 µM | multiplex microsphere protease cleavage assay | hit rate 0.12% among 360,000 | AID 588501, 2011 | Lethal factor (Bacillus anthracis), P15917; also: plate controls were buffer without enzyme for full effect and enzyme alone for no effect
Target sequence (P15917 whole entry, looked up): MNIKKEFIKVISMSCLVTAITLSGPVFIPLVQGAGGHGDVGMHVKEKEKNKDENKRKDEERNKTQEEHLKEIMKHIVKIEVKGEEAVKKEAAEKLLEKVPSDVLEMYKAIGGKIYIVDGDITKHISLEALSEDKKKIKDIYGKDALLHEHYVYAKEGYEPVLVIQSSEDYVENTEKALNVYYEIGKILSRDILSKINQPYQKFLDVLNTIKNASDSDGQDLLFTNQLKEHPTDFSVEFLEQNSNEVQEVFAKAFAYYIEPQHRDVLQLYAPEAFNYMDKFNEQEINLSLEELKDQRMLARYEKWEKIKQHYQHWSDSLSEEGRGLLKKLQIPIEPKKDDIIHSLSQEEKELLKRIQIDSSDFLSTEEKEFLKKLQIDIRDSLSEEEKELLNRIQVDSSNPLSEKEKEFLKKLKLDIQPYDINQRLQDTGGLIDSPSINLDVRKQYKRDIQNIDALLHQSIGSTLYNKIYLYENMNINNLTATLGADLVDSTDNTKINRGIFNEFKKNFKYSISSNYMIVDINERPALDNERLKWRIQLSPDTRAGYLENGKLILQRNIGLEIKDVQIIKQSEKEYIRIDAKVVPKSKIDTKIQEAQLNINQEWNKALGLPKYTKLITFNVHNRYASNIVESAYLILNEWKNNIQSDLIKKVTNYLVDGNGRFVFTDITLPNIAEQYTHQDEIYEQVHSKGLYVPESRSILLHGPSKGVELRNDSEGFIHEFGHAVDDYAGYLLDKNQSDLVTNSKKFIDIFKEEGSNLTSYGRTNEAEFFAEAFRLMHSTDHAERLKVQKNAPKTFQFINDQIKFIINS
Bead autofluor = flagged as autofluorescent in microsphere protease counterscreen; AID 624483; compound autofluorescence counterscreen, microsphere flow cytometry; active compounds read high; fluorescence intensity (no concentration beside the values); hit rate 3.1% among 360,000; in the data active = fluorescence intensity above about 16000; inconclusive = no clear call, values can overlap the other calls
BoNT-F LC inh = BoNT/F light chain protease inhibitors, primary screen, biochemical, flow cytometry, MLPCN library; inhibition, % at 10 µM; hit rate 0.22% among 360,000; Multiplex microsphere protease cleavage assay; Botulinum neurotoxin type F light chain protease (Clostridium botulinum); in the data active = inhibition above about 35%, passing the limit was not always enough; inconclusive = no clear call, values can overlap the other calls; also: plate controls were buffer without enzyme for full effect and enzyme alone for no effect
* marks the source's active call; other numbers are inactive results; ? = inconclusive; ! = not active in a repeat. Rule as the data show it, unless noted: active = inhibition above about 30%; inconclusive = no clear call, values can overlap the other calls; inactive = below that.

SMILES	BoNT-A LC inh2	Anthrax LF inh2	Bead autofluor	BoNT-F LC inh
O=C(CCCN1C(=O)/C(=C/c2ccc(F)cc2)SC1=S)NC1CCS(=O)(=O)C1 (stereo not drawn)	-1	0	5495	-1
Cc1cccc(OCC(=O)Nc2cc(NC(=O)COc3cccc(C)c3)cc(C(=O)O)c2)c1	1	-2	3428	2
COc1ccc(CCN2CC(C(=O)Nc3cc(F)ccc3F)CC2=O)cc1OC (stereo not drawn)	-2	-7	6744	12
Cc1cc(C(N)=O)c2cc(Br)ccc2n1	-2	0	20846*	-3
CC(C)N(C(=O)[C@H]1C[C@H](CC(=O)NCCCn2ccnc2)C(=O)N2CCc3c([nH]c4ccc(Cl)cc34)[C@]12C)C(C)C	-1	-4	3616	-5
O=C(CSc1nnc(-c2cc3ccccc3cc2O)n1Cc1ccco1)N1CCc2ccccc2C1	0	-1	11125	-7
CNC(=S)N1N=C(c2ccc(Br)cc2)CC1c1ccc(Br)cc1 (stereo not drawn)	0	-3	21159*	-4
COc1ccc(NS(=O)(=O)c2cccc(C(=O)OCC(=O)NC3CC3)c2)cc1	0	0	6130	-7
COCCn1ccc2c(OCC(=O)NCCc3ccccc3)cccc2c1=O	-2	-3	5323	-8
CCCCOc1ccc(/C(O)=C(\C#N)c2nc3ccccc3[nH]2)cc1	-1	17	3997	42*
O=C1CCCc2nc(N3CCN(Cc4ccccc4)CC3)ncc21	?	2	17293*	9
COc1ccc2[nH]c3c(=O)n(CCCCC(=O)N4CCCC4)c(=S)[nH]c3c2c1	0	-1	23557*	0
Cc1cn([C@H]2C[C@H](O)[C@@H](CCC(=O)NCC3CCCO3)O2)c(=O)[nH]c1=O (stereo partly drawn)	-1	-1	6019	-13
CCOc1ccc(C(=O)Nc2cnn(Cc3ccc(Cl)c(Cl)c3)c2)cc1	1	-1	16229*	-1
CCOC(=O)N1CCN(C(=O)c2ccc(N(Cc3ccc(Cl)cc3)S(C)(=O)=O)cc2)CC1	0	0	3652	-9
Cc1cccc(NC(=O)CN(C)S(=O)(=O)c2ccc(Cl)cc2)n1	-1	-3	9907	-5
COc1ccc(CN2C(=O)C(CC(=O)NCCc3ccccn3)CC(C(=O)N3CCOCC3)=C2C)cc1 (stereo not drawn)	0	0	4520	-1
CCNC(=O)C1(C)CCN(Cc2ccccc2C#N)C1 (stereo not drawn)	0	0	4005	-5
COc1ccc(C2C(C(=O)c3cccs3)=C(O)C(=O)N2c2nncs2)cc1 (stereo not drawn)	?	-10	22479*	1
Cc1c(Cl)cccc1NC(=O)Cn1c(CCC(=O)O)ccc1-c1ccccc1	-2	-12	4011	48*
CCN1C(=O)/C(=C/N2CCc3ccccc3C2)SC1=S	-50	-5	16177*	?
COC(=O)[C@@H]1CCCN1C(=O)[C@@H](NC(=O)OC(C)(C)C)C(C)C	0	10	4096	5
Clc1ccc(Cl)c(-c2ccc(/C=N/c3ncn[nH]3)o2)c1	?	-12	22627*	1
Cc1cccc(CN2CCN(CC(=O)N3CCCC3)C2=O)c1	1	-1	8439	6
CCc1ccc(NC(=O)c2c(Cl)nc(C)c(Cl)c2C)cc1	0	-4	9914	-3
SMILES	BoNT-A LC inh2	Anthrax LF inh2	Bead autofluor	BoNT-F LC inh
COc1cccc(N2CCN(Cc3ccc(Cl)cc3)CC2)c1	0	-8	10809	-14
COc1ccc(N=C2C(=O)Nc3ccccc32)cc1	0	-2	22766*	1
O=C(c1ccc(Br)o1)N(Cc1ccccc1)c1ccccn1	?	-1	19550*	6
O=C(COc1ccc(F)cc1)Nc1ccc(-n2cnnn2)cc1	?	1	20385*	1
COC(=O)[C@H](C)NC(=O)Nc1cccc(Br)c1	0	-2	4390	2
COc1ccc(C(=O)C2CCCN(Cc3cc(Cl)ccc3O)C2)c(OC)c1 (stereo not drawn)	-2	-3	3656	-15
O=C(NCCN1CCOCC1)c1cccs1	0	-1	2901	0
CS(=O)(=O)Nc1cccc(C2=NN(C(=O)c3cccc([N+](=O)[O-])c3)C(c3cccs3)C2)c1 (stereo not drawn)	-4	1	3616	-6
COc1ccc(/C=N/NC(=O)CSCC(=O)Nc2ccccc2)cc1OC	?	-14	19130*	12
O=c1[nH]c(SCc2ccc(Cl)cc2)nc2c1CCC2	0	-2	4262	?
CC1CCN(C(=O)C(=O)c2cn(CC(=O)N3CCCCCC3)c3ccccc23)CC1	37*	38*	6694	8
Cc1cccc(OCCC(=O)NCC(c2ccco2)N2CCCCC2)c1 (stereo not drawn)	?	-1	20481*	-1
O=C(COc1ccc(Br)cc1Br)NC(=S)N1CCCc2ccccc21	24	31*	5356	7
O=C(Nc1ccc(Cl)cc1)N[C@@H]1c2c(ccc3ccccc23)OC[C@@H]1CO	-3	-3	23698*	-2
O=C(c1cccc(S(=O)(=O)N2CCOCC2)c1)N1CCN(c2ccc(F)cc2)CC1	4	-5	21227*	5
CCOC(=O)c1cnn(-c2ccccc2)c1-c1ccncc1	-2	-11	3174	-16
COc1ccccc1-c1nc(C#N)c(NCc2ccc(F)cc2)o1	0	0	3037	4
CC(=O)c1ccc(N2CCN(C(=O)C3(S(=O)(=O)c4ccc(Cl)cc4)CC3)CC2)cc1	0	-1	19219*	0
Cc1cc(C)cc(NC(=O)CSc2nnc(-c3ccccc3)n2N)c1	-1	-5	3152	-12
O=C(COC(=O)c1ccccc1OCc1ccccc1Cl)NCC1CCCO1 (stereo not drawn)	0	-1	3865	-2
O=C(CNCc1ccncc1)Nc1cc(S(=O)(=O)N2CCCCC2)ccc1Cl	10	1	20589*	5
N#Cc1c(NC(=O)CSc2ncn[nH]2)sc2c1CCCCC2	?	-1	22487*	-2
CN(CC(=O)Nc1nc2ccccc2s1)S(=O)(=O)c1ccc(Cl)cc1	-1	-1	6300	-8
CCCc1cc(C(=O)OC)c(NC(=O)OCC)s1	?	-12	18061*	11
O=C1CSC(=S)N1/N=C/c1cc(Br)c(O)c(Br)c1	-1	-2	6786	-8
SMILES	BoNT-A LC inh2	Anthrax LF inh2	Bead autofluor	BoNT-F LC inh
CC(=O)N1c2ccc(S(=O)(=O)N3CCCC3C(=O)NCc3ccccc3Cl)cc2CC1C (stereo not drawn)	1	-4	6094	-8
CCOC(=O)C1CCCN(c2nnnn2-c2ccccc2)C1 (stereo not drawn)	1	0	4018	4
O=C(COc1ccc(C(=S)N2CCCC2)cc1)Nc1ccccc1C(F)(F)F	0	-3	5594	-5
CC(C)[C@H](NC(=O)NCc1ccc(Cl)cc1)C(=O)O	-2	1	23334*	0
Clc1ccc(-c2nnc(-c3ccccc3Cl)o2)cc1	-4	-6	17061*	-6
Cc1ccc(-c2nn(-c3cc(Cl)ccc3[N+](=O)[O-])c(=O)c3ccccc23)cc1	-3	-2	24146*	-5
O=C(O)Cn1nnc(COc2ccccc2)n1	-5	-7	3640	-9
O=C(CCCn1c(SCc2ccccc2F)nc2ccccc2c1=O)NCC1CCCO1 (stereo not drawn)	-1	-1	4461	-8
O=c1c2ccccc2nc(-c2ccoc2)n1-c1ccccc1	?	-1	20668*	-1
